Experimental findings from PubChem BioAssay (NCATS) are described below.

Results filed as inconclusive are left out. Unmarked numbers belong to inactive results. Calls of active or inactive are those of the source. Calls follow the shape of the dose curve; as a rule, active = well fitted curve in the direction sought with a large enough effect; inconclusive = small, poorly fitted or top-dose-only effect, or another doubt; inactive = no such curve, though single readings can be large; an effect the other way counts as inactive or inconclusive.

Experiment [1] in a line: Quantitative High-Throughput drug screen in 47 multiple myeloma cell lines against the NCATS MIPE library collection: Karpas620_DSMZ cell viability assay (AID 1918959). Also: nearly all actives have a fitted effect of over 30% in size. A digest of the protocol:
(§1)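 We plated 500 myeloma cells per well, pinned in MIPE 4.0 compounds, and incubated for 48 hours at 37C. ATP was then quantified with CellTiter-Glo, with DMSO and media-only wells defining 100% and 0%.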

Experiment [2] in a line: Quantitative High-Throughput drug screen in 47 multiple myeloma cell lines against the NCATS MIPE library collection: KMM1_JCRB cell viability assay (AID 1918960). Also: nearly all actives have a fitted effect of over 30% in size. In outline:
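CellTiter-Glo luminescence after 48 h exposure gives viability, scaled between DMSO-only (100%) and media-only (0%) controls. Library compounds are pinned onto 500 myeloma cells per well, incubated at 37C with 5% CO2.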

Experiment [3] in a line: Quantitative High-Throughput drug screen in 47 multiple myeloma cell lines against the NCATS MIPE library collection: JIM3_ECACC cell viability assay (AID 1918963; also: nearly all actives have a fitted effect of over 35% in size). A digest of the protocol: as §1
A short description of experiment [4]: Quantitative High-Throughput drug screen in 47 multiple myeloma cell lines against the NCATS MIPE library collection: H1112_PLB cell viability assay (AID 1918967; also: nearly all actives have a fitted effect of over 30% in size). A digest of the protocol: (§2)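 Primary qHTS used for cherry-picking: cells at 500/well, library compounds for 48 h (37C, 5% CO2), luminescent ATP assay.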
A short description of experiment [5]: Quantitative High-Throughput drug screen in 47 multiple myeloma cell lines against the NCATS MIPE library collection: Karpas25_ECACC cell viability assay (AID 1918968; also: nearly all actives have a fitted effect of over 35% in size). In outline: as §2
Experiment [6] is described as follows: Quantitative High-Throughput drug screen in 47 multiple myeloma cell lines against the NCATS MIPE library collection: KMS27_JCRB cell viability assay (AID 1918970). Also: nearly all actives have a fitted effect of over 30% in size. Conditions: KMS27 myeloma cells, CellTiter-Glo ATP viability, 48 h; viability (% of DMSO): at 45.8 µM (top of the series). A digest of the protocol: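 CellTiter-Glo luminescence after 48 h drug exposure at 37 °C; 500 cells/well, 1536-well format, pin-tool compound addition; DMSO = 100%, media-only = 0% viability.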

Experiment [7] can be described thus: Quantitative High-Throughput drug screen in 47 multiple myeloma cell lines against the NCATS MIPE library collection: KMS26_JCRB cell viability assay (AID 1918975). Also: nearly all actives have a fitted effect of over 45% in size. A digest of the protocol:
(§3)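 Luminescent ATP measurement with CellTiter-Glo gives viability, scaled between DMSO-only wells (100%) and media-only wells (0%). Cells, 500 per well, faced library compounds for 48 hours at 37C.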

The nature of experiment [8]: Quantitative High-Throughput drug screen in 47 multiple myeloma cell lines against the NCATS MIPE library collection: MOLP8_DSMZ cell viability assay (AID 1918977). Also: nearly all actives have a fitted effect of over 45% in size. In outline:
(§4)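 Cells were exposed to library compounds for 48 hours, after which ATP was measured by CellTiter-Glo. Signal was taken as median relative luminescence units.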

A short description of experiment [9]: Quantitative High-Throughput drug screen in 47 multiple myeloma cell lines against the NCATS MIPE library collection: NCIH929_DSMZ cell viability assay (AID 1918978). Also: nearly all actives have a fitted effect of over 35% in size. In outline: as §4
The nature of experiment [10]: Quantitative High-Throughput drug screen in 47 multiple myeloma cell lines against the NCATS MIPE library collection: OCIMY1_PLB cell viability assay (AID 1918979). Also: nearly all actives have a fitted effect of over 35% in size. In outline:
as §4

Experiment [11] can be described thus: Quantitative High-Throughput drug screen in 47 multiple myeloma cell lines against the NCATS MIPE library collection: JIM1_ECACC cell viability assay (AID 1918964). A digest of the protocol: as §2
The nature of experiment [12]: Quantitative High-Throughput drug screen in 47 multiple myeloma cell lines against the NCATS MIPE library collection: JJN3_DSMZ cell viability assay (AID 1918966; also: nearly all actives have a fitted effect of over 50% in size). In outline: as §2
Experiment [13] is described as follows: Quantitative High-Throughput drug screen in 47 multiple myeloma cell lines against the NCATS MIPE library collection: KMS12BM_JCRB cell viability assay (AID 1918971). Also: nearly all actives have a fitted effect of over 35% in size. A digest of the protocol: as §3
Experiment [14] is described as follows: Quantitative High-Throughput drug screen in 47 multiple myeloma cell lines against the NCATS MIPE library collection: KMS12PE_JCRB cell viability assay (AID 1918972). Also: nearly all actives have a fitted effect of over 30% in size. In outline: (§5)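 Viability readout: CellTiter-Glo luminescence following 5 min room-temperature incubation with reagent. Prior exposure: 48 h, 37C, humidified 5% CO2, 500 cells per well.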
Experiment [15] is described as follows: Quantitative High-Throughput drug screen in 47 multiple myeloma cell lines against the NCATS MIPE library collection: MMM1_PLB cell viability assay (AID 1918976). Also: nearly all actives have a fitted effect of over 35% in size. A digest of the protocol:
as §4

The nature of experiment [16]: Quantitative High-Throughput drug screen in 47 multiple myeloma cell lines against the NCATS MIPE library collection: KHM11_PLB cell viability assay (AID 1918962). Also: nearly all actives have a fitted effect of over 35% in size. In outline: as §1
Experiment [17] can be described thus: Quantitative High-Throughput drug screen in 47 multiple myeloma cell lines against the NCATS MIPE library collection: INA6_PLB cell viability assay (AID 1918965; also: nearly all actives have a fitted effect of over 55% in size). In outline:
as §5

Experiment [18] can be described thus: Quantitative High-Throughput drug screen in 47 multiple myeloma cell lines against the NCATS MIPE library collection: KMS20_JCRB cell viability assay (AID 1918973). Also: nearly all actives have a fitted effect of over 45% in size. In outline: as §2
Experiment [19] can be described thus: Quantitative High-Throughput drug screen in 47 multiple myeloma cell lines against the NCATS MIPE library collection: Karpas417_ECACC cell viability assay (AID 1918961). Conditions: Karpas417 myeloma viability, CellTiter-Glo ATP luminescence, 48 h; viability (% of DMSO): at 45.8 µM (top of the series). In outline:
as §5
A general note: Cellular ATP, detected with luciferase, serves as a proxy for viable cell number.
Potency is read from the fitted curve at half-maximal effect.

For `Cn1cc(C[C@@H](N)C(=O)O)c2ccccc21`, the Potency result in experiment [1], in [2], in experiment [3], in experiment [4], in [5] and in [6] was “inactive” in each case. In addition, the Potency result in experiment [7], in experiment [9] and in experiment [10] was “inactive” each time. Moreover, the Potency in [8] is 0.115 µM (active).

Turning to `Cc1ccc([N+](=O)[O-])cc1S(=O)(=O)N(C)N=Cc1cnc2ccc(Br)cn12`, the Potency was 0.0264 µM (active) in experiment [1]; 0.0118 µM (active) in experiment [2]; 0.0105 µM (active) in experiment [3]; 0.001 µM (active) in experiment [11]; 0.0105 µM (active) in [12]; 0.0132 µM (active) in experiment [4]. Besides, the Potency in experiment [13] is 0.0662 µM (active); in experiment [14], 0.0209 µM (active); in [7], 0.0235 µM (active); in experiment [15], 0.0833 µM (active); in [8] it was 0.0083 µM (active); in [10], 0.0526 µM (active).

`CC1=C(C(=O)Nc2cc3cn[nH]c3cc2F)C(c2ccc(Cl)cc2F)N=C(c2ccnc(Cl)c2)N1` (stereo unspecified): the Potency in experiment [1] was 18.7 µM (active); in [2] it was 20.9 µM (active); in experiment [11], 16.6 µM (active); in [17], 10.5 µM (active); in experiment [4], 18.7 µM (active); in experiment [5], 14.8 µM (active). In addition, the Potency in experiment [14] is 16.6 µM (active); in experiment [9], 14.8 µM (active). Further, the Potency entry in [16], in experiment [7] and in experiment [10] was “inactive” throughout.

For the compound `Cc1onc(-c2ccccc2)c1C(=O)N[C@@H]1C(=O)N2[C@@H](C(=O)O)C(C)(C)S[C@@H]12`, the Potency entry in [1], in experiment [2], in experiment [3], in experiment [11], in [4] and in experiment [5] was “inactive” throughout. The Potency entry in [13], in experiment [14], in [7] and in experiment [9] was “inactive” each time.

For the compound `Nc1nc(=O)n([C@H]2C[C@H](O)[C@@H](CO)O2)cc1F`, the Potency result in experiment [1], in experiment [12], in [4], in [5] and in experiment [7] was “inactive” throughout. The Potency in experiment [2] is 0.0074 µM (active); in experiment [3], 1.32 µM (active); in experiment [17] it was 0.0296 µM (active); in experiment [6] it was 0.0418 µM (active); in experiment [14], 0.059 µM (active); in [9], 16.6 µM (active).

As for `C[C@H](CCC(=O)O)[C@H]1CC[C@H]2[C@@H]3[C@H](O)C[C@@H]4C[C@H](O)CC[C@]4(C)[C@@H]3CC[C@]12C`, the Potency result in experiment [1], in experiment [2], in [3], in [17], in experiment [4] and in [5] was “inactive” throughout. The Potency result in experiment [6], in experiment [13], in experiment [14], in experiment [18], in experiment [7] and in [8] was “inactive” in each case. In addition, the Potency result in experiment [9] and in experiment [10] was “inactive” throughout.

For `CC[C@H](CC[C@@H](C)[C@H]1CC[C@H]2[C@@H]3CC=C4C[C@@H](O)CC[C@]4(C)[C@@H]3CC[C@]12C)C(C)C`, the Potency result in [1], in [2], in experiment [16], in experiment [3], in experiment [12] and in experiment [4] was “inactive” throughout. The Potency result in experiment [5], in experiment [13], in experiment [18], in [7], in experiment [8] and in experiment [9] was “inactive” each time.

On to `C[C@H]1COc2c(N3CCN(C)CC3)c(F)cc3c(=O)c(C(=O)O)cn1c23`, for which the Potency result in [1], in experiment [19], in experiment [3], in experiment [11], in experiment [17] and in experiment [4] was “inactive” in each case. Moreover, the Potency result in experiment [13], in experiment [18], in [7], in experiment [9] and in experiment [10] was “inactive” throughout.

As for `Cn1cnc(=N)c2[nH]cnc21`, the Potency in experiment [1] was 0.296 µM (active); in experiment [19] it was 0.0235 µM (active); in [16], 0.372 µM (active); in [3], 1.05 µM (active); in experiment [11], 0.0935 µM (active); in [17], 0.0469 µM (active). In addition, the Potency in [12] is 0.166 µM (active); in experiment [4], 0.235 µM (active); in [5], 0.0743 µM (active); in [6], 0.059 µM (active); in experiment [13], 0.105 µM (active); in [14], 0.0935 µM (active). Further, the Potency is 0.0526 µM (active) in experiment [18]; 0.132 µM (active) in experiment [7]; 0.148 µM (active) in [15]; 0.0418 µM (active) in [8]; 0.132 µM (active) in [9]; 0.743 µM (active) in experiment [10].

For the compound `Nc1ccn(C2CO[C@H](CO)O2)c(=O)n1` (stereo partly specified), the Potency entry in [1], in [2], in experiment [4], in experiment [5], in experiment [6] and in experiment [9] was “inactive” each time. Moreover, the Potency result in [10] is “inactive”. In experiment [3], the Potency is 3.32 µM (active).

Consider `CC(C=CC1=C(C)CCCC1(C)C)=CC=CC(C)=CC(=O)Nc1ccc(O)cc1`, for which the Potency is 6.05 µM (active) in [1]; 4.29 µM (active) in experiment [19]; 17.1 µM (active) in experiment [16]; 5.4 µM (active) in experiment [3]; 13.6 µM (active) in experiment [17]; 21.5 µM (active) in experiment [12]. Also, the Potency in experiment [4] is 19.1 µM (active); in [5] it was 12.1 µM (active); in [6], 8.55 µM (active); in experiment [14], 3.82 µM (active); in [7], 19.1 µM (active); in experiment [15], 21.5 µM (active). The Potency in [9] and in [10] was 21.5 µM (active) each time.

Turning to `COc1cc(OC)c(NC(=O)Nc2cc(C)on2)cc1Cl`, the Potency result in experiment [1], in experiment [2], in [17], in experiment [4], in experiment [14] and in experiment [7] was “inactive” in each case. The Potency entry in [9] and in [10] was “inactive” throughout. The Potency in experiment [5] is 14.8 µM (active).

Turning to `CCCCCCCCc1ccc(CCC(N)(CO)CO)cc1`, the Potency is 8.33 µM (active) in [1]; 6.62 µM (active) in experiment [19]; 8.33 µM (active) in experiment [16]; 13.2 µM (active) in experiment [3]; 5.9 µM (active) in [11]; 8.33 µM (active) in [17]. The Potency in experiment [12] was 18.7 µM (active); in experiment [4], 18.7 µM (active); in [5], 5.9 µM (active); in experiment [13], 14.8 µM (active); in experiment [14], 7.43 µM (active); in [18], 3.72 µM (active). The Potency is 13.2 µM (active) in [15], 14.8 µM (active) in [8], 7.43 µM (active) in experiment [9] and 23.5 µM (active) in experiment [10].
